Laboratory results: PubChem BioAssay (Tox21)
Inconclusive results are not listed. Values without a mark were called inactive. The source made the active and inactive calls. Calls follow the shape of the dose curve; as a rule, active = well fitted cell-killing curve with a large enough effect in the repeat runs; inconclusive = weak or mixed curves; inactive = flat fitted curve, though single readings scatter.

test: qHTS assay to identify small molecule antagonists of the TGF-beta/Smad signaling pathway - cell viability counter screen (AID 1346824); conditions: SBE-bla HEK293T viability, CellTiter-Glo luminescence; series mostly up to 76.8 µM; also: nearly all actives have a fitted effect of over 50% in size
Source text: U.S. Tox21 Program National Center for Advancing Translational Sciences [NCATS] NIH Chemical Genomics Center [NCGC] U.S. Environmental Protection Agency [EPA] National Institutes of Environmental Health Sciences [NIEHS] National Toxicology Program [NTP] U.S. Food and Drug Administration [FDA] Tox21 Assay Overview: Transforming growth factor beta (TGF-beta) superfamily consists of a large number of structurally related dimeric proteins that act as hormones or local mediators in regulating a wide range of biological functions. This superfamily includes TGF-betas themselves, the bone morphogenetic proteins (BMPs) and the activins. These ligands induce oligomerization of serine/threonine receptor kinases and phosphorylate the cytoplasmic signaling molecules of Smad protein family. CellSensor SBE-bla HEK 293T cell line (Life Technologies, Carlsbad, CA), responsive to TGF-beta was used to screen Tox21 10K compound library for identification of agonists/antagonists of the Smad signaling pathway. This cell line contains a beta-lactamase reporter gene under control of the Smad binding element (SBE) stably integrated into HEK 293T cells. Also cytotoxicity of the compounds was tested in parallel by measuring the cell viability using CellTiter-Glo assay system in the same wells.
Tox21 Assay Protocol Summary: SBE-bla HEK 293T cells were dispensed at 4,000/well in 5 uL of assay medium into black wall/clear-bottom 1536-well plates using a Multidrop Combi (ThermoFisher Scientific, Waltham, MA) dispenser. After the assay plates were incubated at 37 C and 5% CO2 for an overnight, 23 nL of compounds dissolved in DMSO, positive controls or DMSO only was transferred to the assay plate by a Pintool station (Kalypsys, San Diego, CA). Compound transfer was followed by the addition of 1 uL of 0.25 ng/mL TGF-beta1 or assay buffer using two separate tips of Flying Reagent Dispenser (FRD, Aurora Discovery, San Diego, CA). The assay plates were incubated at 37 C and 5% CO2 for 5 hr. One uL of LiveBLAzer B/G FRET substrate (Life Technologies) was added using a Flying Reagent Dispenser (FRD, Aurora Discovery, San Diego, CA) and the plates were incubated at room temperature for 2 hr. Fluorescence intensity (405 nm excitation, 460 nm and 530 nm emissions) was measured using an Envision plate reader (PerkinElmer, Shelton, CT). For cytotoxicity read, 4 uL of CellTiter-Glo reagent (Promega Corporation, Madison, WI) was added to each well of the assay plates using FRD. After 30 min incubation at room temperature, the luminescence intensity was measured using ViewLux plate reader (PerkinElmer).
% is scaled to controls: 0 for no effect and ±100 for the full control effect.

| Structure (SMILES) | outcome | viability change, negative = cytotoxic |
| --- | --- | --- |
| O=Cc1ccc(C(=O)O)cc1 | inactive | – |
| COc1cc(S(N)(=O)=O)cc(C(=O)O)c1OC | inactive | – |
| COc1cc(OC)cc(OC)c1 | inactive | – |
| N=C(N)N1CCc2ccccc2C1 | – | -7.19% [at 6.97 µM] |
| CCCCc1ccc(Cl)cc1 | inactive | – |
| CCCCNCC | inactive | – |
| CC1(C)C(=O)C(C)(C)C1=O | inactive | – |
| COC(=O)c1ccccc1Cl | inactive | – |
| CCNC(=O)C(C)OC(=O)Nc1ccccc1 (stereo not given) | inactive | – |
| CCCc1ccc(O)c(OC)c1 | inactive | – |
| Clc1cc(Cl)c(Cl)c(Cl)c1Cl | inactive | – |
| CCOCCOCCOC(C)=O | inactive | – |
| CNC(C)=O | inactive | – |
| CN(C)CCc1c[nH]c2ccc(C[C@H]3COC(=O)N3)cc12 | inactive | – |
| CCOC(=O)COc1ccc2c(C)c(CCN(CC)CC)c(=O)oc2c1Cl | inactive | – |
| c1cc2ccc3ccc4ccc5cccc6c(c1)c2c3c4c56 | – | 5.15% [at 2.72 µM] |
| CCCCCCCC(=O)N(C)C | inactive | – |
| C=CCON/C(CCC)=C1\C(=O)CC(C)(C)C(C(=O)OC)=C1O | inactive | – |
| COC(=O)C(c1ccccc1Cl)N1CCc2sccc2C1 (stereo not given) | inactive | – |
| CCCC(=O)CC | inactive | – |

| Structure (SMILES) | outcome | viability change, negative = cytotoxic |
| --- | --- | --- |
| C=CCOC(=O)CCCCCCCC | inactive | – |
| Cc1nc2ccc(Cl)cc2[nH]1 | inactive | – |
| O=C(OOC(=O)c1ccccc1)c1ccccc1 | inactive | – |
| CCC(C)(C)C | inactive | – |
| C=CC(C)(CCC=C(C)C)OC(=O)C(C)C (stereo not given) | inactive | – |
| CC/C=C\CCOC(=O)c1ccccc1 | inactive | – |
| C[C@@H](CN1CC(=O)NC(=O)C1)N1CC(=O)NC(=O)C1 | inactive | – |
| COc1cc2nc(N3CCN(C(=O)C4CCCO4)CC3)nc(N)c2cc1OC (stereo not given) | inactive | – |
| CC(C)(C)c1ccc(C(=O)CCCCl)cc1 | inactive | – |
| CCCOc1ccc(C(=O)OCCN(CC)CC)cc1N | inactive | – |
| COC(=O)c1ccc(NC(C)=O)cc1OC | inactive | – |
| O=C(O)Cc1ccccc1Oc1ccc(Cl)cc1Cl | inactive | – |
| CCOC(=O)[C@H](CCc1ccccc1)N[C@H]1CS[C@H](c2cccs2)CN(CC(=O)O)C1=O | inactive | – |
| CCCC[O][Al]([O]CCCC)[O]CCCC | inactive | – |
| CC(C)(C)C(=O)CCc1ccc(Cl)cc1 | inactive | – |
| COc1ccc2cc(CCC(C)=O)ccc2c1 | inactive | – |
| CCCCS | inactive | – |
| Cc1nnc(C(=O)NC(C)(C)c2nc(C(=O)NCc3ccc(F)cc3)c(O)c(=O)n2C)o1 | inactive | – |
| N#CC1(N)CCCCC1 | inactive | – |
| Cc1ccc2ccccc2n1 | inactive | – |
